Assay results taken from PubChem BioAssay AID2384 (Southern Research Specialized Biocontainment Screening …, 2010).
The campaign covered roughly 2,300 compounds. About 1,100 (48%) were called active. So high a share suggests a set chosen from earlier hits. The list shows a part of the results. Measured potencies and affinities stand elsewhere. Unmarked numbers belong to inactive results. The rule behind the calls is not given here.

Experiment: inhibitors in S. typhi counter-screen strain, dose response, counter-screen for PhoP regulon inhibitor project, fluorescence, 4 h (AID 2384)
Conditions: S. typhi GFP reporter counter-screen; series mostly up to 150 µM; inhibition: at the top concentration

Row | SMILES | inhibition [%]
1 | O=C1CC(=O)CC(c2ccco2)C1 | -5.92
2 | FC(F)Oc1ccc(NC(=S)NCc2nc3ccccc3[nH]2)cc1 | 6.2
3 | Cc1nn(-c2ccccc2)c(C)c1/C=N/n1c(-c2ccc(C(C)(C)C)cc2)n[nH]c1=S | -19.4
4 | O=C1CCCN1CCC1CCN(C2CC(=O)N(c3ccc(Cl)cc3)C2=O)CC1 (configuration not stated) | 21.5
5 | COc1ccc(-c2cc(=NCC(=O)O)c3ccccc3o2)cc1 | 10.1
6 | COc1ccc(C(=O)Oc2ccc(/C=N/O)cc2)cc1 | 18.4
7 | CCCC1=C(C(=O)OCC)C(c2ccc(O)cc2)n2ncnc2N1 (configuration not stated) | 4.74
8 | Cc1ccccc1C(=O)c1cccn1CC(=O)NCCC1=CCCCC1 | 10.5
9 | Cc1cc2ccccc2c(=O)n1CC(=O)NCCC1=CCCCC1 | 14.6
10 | Cc1nc(C)c(-c2ccc(SCc3ccccc3F)nn2)s1 | -11.1
11 | O=C(O)c1cn(-c2ccc(F)cc2)c2cc(Cl)c(F)cc2c1=O | 22.6
12 | COC(=O)C(O)(c1c(C)[nH]n(-c2ccccc2)c1=O)C(F)(F)F (configuration not stated) | 29.5
13 | CN(C)C(=O)COC(=O)/C=C/c1ccccc1[N+](=O)[O-] | 0.25
14 | Cc1nc2scc(C)n2c(=O)c1S(=O)(=O)N1CCN(c2cccc(C(F)(F)F)c2)CC1 | -29.1
15 | CCCC(c1nnnn1Cc1ccc(OC)cc1)N1CCN(c2ccccc2OC)CC1 (configuration not stated) | -22.1
16 | O=c1cc(-c2ccccc2)nc(N2CCN(Cc3ccccc3)CC2)[nH]1 | 10
17 | COc1ccccc1Oc1coc2c(CN3CCN(C)CC3)c(O)ccc2c1=O | -13.2
18 | CCCCCN1C(=O)/C(=C/c2c(N3CCc4ccccc4C3)nc3ccccn3c2=O)SC1=S | -24.1
19 | Cc1ccc(-n2ncc3c(=O)[nH]cnc32)c(C)c1 | 8.53
20 | CCCCN(CCCC)CCNC(=O)CSCc1ccc(C)cc1 | 10.3
21 | COc1ccc(N2C(=O)CC(N3CC=C(c4ccccc4)CC3)C2=O)cc1 (configuration not stated) | -11.4
22 | Brc1ccc2c(c1)CN1CCCC1=N2 | 15
23 | CC(C)[C@@H](C(=O)NC1CCCC1)N1C(=O)N2CCc3c([nH]c4ccccc34)[C@@]2(C)C1=O | -11.3

Row | SMILES | inhibition [%]
24 | O=C(N/N=C/c1ccc(F)c(F)c1)c1cc2c(s1)-c1ccccc1CC2 | 15
25 | COc1cccc(CNC23CC4CC(CC(C4)C2)C3)c1OCc1ccccc1 | -6.35
26 | COc1cc(CNc2ccc(N3CCN(C(C)=O)CC3)cc2)ccc1OCc1ccccc1 | 15.1
27 | COc1ccc(Cl)cc1NC(=O)c1cc(-c2ccccc2)on1 | -21.2
28 | O=c1c2ccccc2nc(-c2ccoc2)n1CCc1ccccc1 | 13.3
29 | CCc1nc(SCC(=O)NCCc2ccccc2)c2c(=O)n(C)c(=O)n(C)c2n1 | 16.1
30 | Cn1c(=O)c2c(nc(Br)n2CCSc2nc3ccccc3o2)n(C)c1=O | -4.7
31 | CC1(C)CC(CCNC(=O)c2ccc(-n3cnnn3)cc2)CC(C)(C)N1 | -4.51
32 | COc1ccc(C(=O)Nc2cc3c(cc2OC)CCCC3)cc1Br | -5.19
33 | Nn1cnnc1SCC(=O)Nc1ccc(C2CCCCC2)cc1 | 27.5
34 | c1ccc(-c2nc(NC3CC3)nc(-n3ccnc3)n2)cc1 | -18.3
35 | O=C(Nc1ccc2c(c1)nc1n2CCN(Cc2ccccc2)C1)c1cccs1 | 23.8
36 | Cc1ccccc1Oc1ccc(Oc2ccccc2C)nn1 | -7.56
37 | CC1CCN(C(=O)C2CCCN(S(C)(=O)=O)C2)CC1 (configuration not stated) | -2.71
38 | C[N+]1(C)C2CCC1CC(OC(=O)c1ccccc1)C2 (configuration not stated) | 1.68
39 | CCN(CC)C(=O)C1CCN(Cc2ccc(Br)cc2)CC1 | 11.4
40 | CN(C)C=NC(=O)c1cc(C(=O)c2ccc(Cl)cc2Cl)c[nH]1 | 29.9
41 | COc1ccc(N2C3=C(CC4=C2CC(C)(C)CC4=O)C(=O)CC(C)(C)C3)cc1 | 14.8
42 | COc1ccc(Cl)cc1NC(=O)CN(C)CC(=O)Nc1ccccc1C(F)(F)F | 9.99
43 | CC1Cc2ccccc2N1C(=O)CN1C(=O)C(=O)N(Cc2ccccc2)C1=O (configuration not stated) | -9.75
44 | Cc1c(/C=N/NC(=O)c2ccc3c(c2)OCO3)cnn1C | 12.9
45 | Cc1c(/C=N/NC(=O)c2sc3ccccc3c2Cl)cnn1C | 10.8
46 | N#CC1=C2N=C(N)c3ccccc3N2C2=C(C(=O)CCC2)C1c1cccc(Cl)c1 (configuration not stated) | -19.9

Row | SMILES | inhibition [%]
47 | CC(C(=O)c1ccc2ccccc2c1)N1CCCCC1 (configuration not stated) | 36.4
48 | c1ccc2oc(-c3ccc(Nc4nc(N5CCCCC5)nc(N5CCOCC5)n4)cc3)nc2c1 | 8.13
49 | CCOc1ccccc1NC1=NC2CS(=O)(=O)CC2S1 (configuration not stated) | -10.3
50 | CCOC(=O)c1sc(N)c(C(=O)OC)c1C | -13.7
51 | CC(C)c1cc(C(=O)Nc2ccc3c(c2)OCO3)no1 | 9.74
52 | S=C1SCN(Cc2cccnc2)CN1Cc1cccnc1 | 25
53 | CC(OC(=O)Cc1coc2cc3c(cc12)CCC3)C(=O)NCc1ccc2c(c1)OCO2 (configuration not stated) | 5.64
54 | Cc1ccc(NC(=O)CN(C)C(=O)Cn2ccsc2=N)cc1 | 27.2
55 | O=C(NC(C(=O)c1ccccc1)n1c(=O)cc[nH]c1=S)c1ccccc1 (configuration not stated) | 16.6
56 | CCSc1nc(C)cc(C)c1S(=O)(=O)c1ccccc1C | 1.56
57 | CCN(CC)CCSc1nnc2c3ccccc3n(Cc3ccccc3)c2n1 | 16.3
58 | O=C1SC(c2ccccc2)=C/C1=C\N1CCCCC1 | 31.5
59 | Cc1cc(C)n(-c2nc3ccccc3nc2N2CCN(C(=O)c3ccc(F)cc3)CC2)n1 | 10.4
60 | O=C(CCNS(=O)(=O)c1cccc2nonc12)N1CCN(c2cccc(Cl)c2)CC1 | -12.9
61 | Cc1c(C=O)c2ccccn2c1C(=O)c1ccccc1 | 0.47
62 | CCCCC(=O)Nc1ccc2c(c1)C(=O)NC2=O | -15.3
63 | CCOC(=O)COc1cccc2c(=O)n(CC(=O)N3CCCCC3)ccc12 | 3.71
64 | COc1cccc(-c2cc(C(=O)O)[nH]n2)c1 | -27.4
65 | COc1nc(N(C#N)CC(N)=O)nc(N2CCCC2)n1 | -14.2
66 | COC(=O)c1cc(CSC(=N)N)ccc1OCCC(C)C | 3.72
67 | CCCCOc1ccc(CN=C(N)N)cc1Cl | 23.5
68 | COc1ccc(CSCCN)cc1Cl | 38
69 | CCOC(=O)c1c(CSC(=N)N)n(C)c2cc(Br)c(OC(C)=O)cc12 | 38.3

Row | SMILES | inhibition [%]
70 | Cn1cnc2cc(NC(=O)c3cccs3)ccc21 | 28.9
71 | CCOC(=O)c1cccc(NC(=O)c2cccs2)c1 | -4.52
72 | CCN(CC)CCNc1nc(-c2ccc(OC)cc2)c(-c2ccc(OC)cc2)s1 | 27.2
73 | COc1ccc(CC(=O)N(Cc2cc3cc(OC)ccc3[nH]c2=O)C(C)C)cc1 | 17.3
74 | CC(=O)c1cccc(NC(=O)CCC2CCCC2)c1 | 27.3
75 | CCC(=O)Nc1nnc(-c2ccco2)o1 | 8.68
76 | Cc1cc(=O)n(CC(C)C)c(O)c1C#N | -31.6
77 | S=C1NCN(C2CCCCC2)CN1c1ccccc1 | 9.4
78 | CCc1nccc2c1[nH]c1ccccc12 | -35.1
79 | C=CCOc1ccc(-c2n[nH]c(=S)o2)cc1 | 18.3
80 | O=C1c2ccccc2C2=Nc3ccccc3SC(c3ccccc3F)C12 (configuration not stated) | 12.1
81 | COc1ccc(NC2=Nc3ccccc3CC2)cc1 | 12.3
82 | Cc1cccc(NS(=O)(=O)c2ccc3c(c2)OCCO3)c1 | 1.33
83 | c1ccc(CNc2nc(-c3ccccn3)nc3ccccc23)cc1 | 12
84 | Cc1ccc(Cn2c(=N)c(C(=O)NCc3ccco3)cc3c(=O)n4ccccc4nc32)cc1 | 12
85 | CN(CCO)CC(O)Cn1cnc2c1c(=O)n(C)c(=O)n2C (configuration not stated) (tested in a mixture with another compound) | 23.2
86 | COc1ccc(N2CCN(C(=O)c3cc4c(s3)-c3ccccc3S(=O)(=O)C4)CC2)cc1 | -5.98
87 | c1ccc(-c2nnc(-c3c[nH]c4ccccc34)nc2-c2ccccc2)cc1 | 3.86
88 | O=c1oc2ccccc2c(O)c1C(c1ccccn1)c1c(O)c2ccccc2oc1=O | -5.58
89 | CC(C)(C)n1nc2c(c1NC(=O)Cc1cccs1)CSC2 | 4.74
90 | CCCCN(C)C(=O)c1ccc(S(=O)(=O)N2CCOCC2)cc1 | -3.07
91 | COC(=O)c1ccc(S(=O)(=O)N2CCC(c3nc4ccccc4o3)CC2)cc1 | -17.6
92 | CN(C)CCCN(C(=O)c1cc2cc([N+](=O)[O-])ccc2s1)c1nc2cc3c(cc2s1)OCCO3 | -3.58

Row | SMILES | inhibition [%]
93 | O=C(NCc1cccnc1)C1c2ccccc2C(=O)N1Cc1ccccc1 (configuration not stated) | -11.2
94 | CCOC(=O)c1c(C)sc2c1N(C(C)=O)c1cc(Cl)ccc1S2 | 4.79
95 | NC(=O)c1c(NC(=O)CSc2nc(N)cc(=O)[nH]2)sc2c1CCCC2 | 5.04
96 | O=C(CC(=O)NCc1ccccc1)NCc1ccccc1 | -7.97
97 | CCOc1ccc(NC(=O)CN(C)C(=O)c2ccccc2CCc2ccccc2)cc1OCC | 1.33
98 | CCOCCCNC(=O)CN1CCN(Cc2ccccc2C)C1=O | -28.5
99 | COC(=O)C1C(=O)C2=C(CC1C)Nc1ccccc1NC2c1ccc(C)s1 (configuration not stated) | -6.97
100 | CCc1nn(CCCN2CCN(c3cccc(Cl)c3)CC2)c(=O)n1CCOc1ccccc1 | 35
101 | Cc1nn(Cc2ccccc2Cl)c2sc(C(=O)Nc3ccccc3N3CCOCC3)cc12 | -13.9
102 | CN1C(=O)C2(Nc3ccccc3-c3nc4ccccc4n32)c2ccccc21 (configuration not stated) | 15
103 | Oc1c(Br)cc(Br)cc1CNc1ccccn1 | 20.5
104 | CC(C)N=C1NN=C(c2ccc(F)cc2)CS1 | -1.84
105 | Cc1c(O)cccc1C(=O)N[C@@H](CSc1ccccc1)[C@H](O)CN1C[C@H]2CCCC[C@H]2C[C@H]1C(=O)NC(C)(C)C | 25.7
106 | Cn1c(CN2CCCCC2)nc2cc(NS(=O)(=O)c3ccc(Cl)cc3)ccc21 | 29.6
107 | COc1ccc(OCC(=O)Nc2ccc3c(c2)nc(CCN2CCC(C)CC2)n3C)cc1 | -8.27
108 | O=C(Nc1ccccc1)C1=C(O)CC(c2ccc(Cl)cc2)N2CCN=C12 (configuration not stated) | -11
109 | O=c1c2cnn(-c3ccccc3)c2ncn1CCc1ccccc1 | 12.7
110 | O=C(NC(=O)c1ccccc1)OCC1CCCN2CCCCC12 (configuration not stated) | -11.2
111 | COc1ccccc1NC(=O)Cn1nc(-c2ccncc2)nc1SCC(=O)NC1CCCC1 | 11.8
112 | C=CCn1c(C)c(C(C)=O)c(SC)nc1=S | 5.5
